PubChem BioAssay (NCATS)
Results filed as inconclusive are left out. A number with no mark means an inactive call. Unless noted, the call rests on the fitted dose curve; in most records, active means well fitted curve in either direction with a large enough effect (not every such curve was filed as active); inconclusive means small, poorly fitted or top-dose-only effect, or another doubt; inactive means flat fitted curve, though single readings scatter.

Test: Cell Viability - BJ (AID 421; calls by dose curve;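 further: potency means the concentration at half of the fitted maximal effect; cells exposed to compound for 40 hours at 37 °C before readout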)
Conditions: BJ fibroblast viability, qHTS
In short: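 Normal human BJ foreskin fibroblasts, 1500/well in complete medium, treated 40 hr at 37 °C. Cellular ATP by CellTiter-Glo luminescence; normalized to DMSO and 100 uM tamoxifen, AC50 from Hill fit.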

Structure (SMILES)	Potency [µM]
C=CCc1ccc(OC)c(OC)c1	> 92
C=C(C)C1CC=C(C)C(O)C1 (stereo unspecified)	> 92
CC1=C2[C@H](/C=C(\C)C(=O)O)CC[C@@H](C)[C@H]2CC1	> 92
CCCCCCCCCCCC(=O)O	> 92

Test: Cell Viability - Jurkat (AID 426;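 active means dose-dependent loss of cell ATP signal giving a full or clear fitted curve, ranked by lower potency value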; further: potency means the concentration at half of the fitted maximal effect)
Conditions: qHTS
In short: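 Seed 5000 Jurkat E6-1 cells/well; add compound; incubate 40 hr at 37 °C; add CellTiter-Glo; wait 20 min at room temperature; read luminescence. Fit concentration-response with Hill equation for AC50.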

Structure (SMILES)	Potency [µM]
C=CCc1ccc(OC)c(OC)c1	> 92
C=C(C)C1CC=C(C)C(O)C1 (stereo unspecified)	> 92
CCCCCCCCCCCC(=O)O	> 92

Test: Cell Viability - Hek293 (AID 427;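 active means compounds whose dose-response curve shows a full or clear partial loss of cell viability, called from curve shape rather than a numeric limit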;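 further: potency means the concentration at half of the fitted maximal effect; cells exposed to compound for 40 hours at 37 °C before reading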)
Conditions: qHTS
In short: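 HEK293 cells in complete medium were exposed to compound for 40 hr at 37 °C, then cellular ATP was read by CellTiter-Glo luminescence. Data were normalized to DMSO (basal) and 100 uM tamoxifen (100% inhibition), and AC50 came from Hill fits.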

Structure (SMILES)	Potency [µM]
C=CCc1ccc(OC)c(OC)c1	> 92
C=C(C)C1CC=C(C)C(O)C1 (stereo unspecified)	> 92
CC1=C2[C@H](/C=C(\C)C(=O)O)CC[C@@H](C)[C@H]2CC1	> 92
CCCCCCCCCCCC(=O)O	> 92

Test: Cell Viability - HepG2 (AID 433; calls by dose curve;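 further: potency means the concentration at half of the fitted maximal effect; potency for ATP loss meaning cytotoxicity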)
Conditions: qHTS
In short: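 Cytotoxicity read as ATP loss (CellTiter-Glo luminescence) after 40 hr compound exposure of HepG2, 1500 cells/well, 37 °C. AC50 by Hill equation; 0% set by DMSO, 100% inhibition by 100 uM tamoxifen.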

Structure (SMILES)	Potency [µM]
C=CCc1ccc(OC)c(OC)c1	> 92
C=C(C)C1CC=C(C)C(O)C1 (stereo unspecified)	> 92
CC1=C2[C@H](/C=C(\C)C(=O)O)CC[C@@H](C)[C@H]2CC1	> 92
CCCCCCCCCCCC(=O)O	> 92

Test: Cell Viability - MRC5 (AID 434; calls by dose curve;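 further: potency means the concentration at half of the fitted maximal effect; potency reflects cytotoxicity seen as loss of intracellular ATP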)
Conditions: MRC5 lung fibroblast viability, qHTS
In short: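 MRC5 normal human lung fibroblasts, 1500 cells/well, exposed to compound for 40 hr at 37 C. Cellular ATP was read by CellTiter-Glo luminescence; data normalized to DMSO and 100 uM tamoxifen, with AC50 from Hill fits.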

Structure (SMILES)	Potency [µM]
C=CCc1ccc(OC)c(OC)c1	> 92
C=C(C)C1CC=C(C)C(O)C1 (stereo unspecified)	> 92
CC1=C2[C@H](/C=C(\C)C(=O)O)CC[C@@H](C)[C@H]2CC1	> 92
CCCCCCCCCCCC(=O)O	> 92

Test: NFAT Signaling Pathway (AID 444);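 further: carbachol stimulus at about its EC50 of 1 µM final; on the % scale 0 is the no-effect control and ±100 the full control effect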
Conditions: Jurkat NFAT-bla M1, carbachol, beta-lactamase ratio, 5 h; at 7.69 µM (top of the series) unless noted
In short: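 Jurkat cells with NFAT-driven β-lactamase reporter and co-expressed M1 receptor, stimulated with carbachol (final 1 uM, ~EC50), compound titration, 5 h at 37 °C. CCF4 loaded 1 h at RT; 460/530 nm ratio gave %activity and AC50.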

Structure (SMILES)	activity change, negative = inhibition [%]
CN(C)Cc1ccccc1-c1ccc2ncnc(N(C)C)c2c1	-2.16
COc1ccc2[nH]cc(CCNc3ncncc3-c3ccccc3C(F)(F)F)c2c1	-3.73
COc1ccccc1CNc1nc(-c2cccc(NS(C)(=O)=O)c2)nc2ccccc12	-21
COc1cccc(Cn2c(=O)cnc3cnc(N(C)C)nc32)c1	-0.24
CNc1ncncc1-c1ccccc1CN(C)C	-28.4
CN(C)C(=O)c1ccc(-c2ccc3ncnc(Nc4ccc(F)cc4)c3c2)cc1	24.8
c1ccc2c(NCCN3CCOCC3)nc(-c3ccc4c(c3)OCO4)nc2c1	12.2
CN1CCN(c2nc(-c3ccoc3)nc3ccccc23)CC1	-2.81
CN(C)c1nc(-c2cccc(NS(C)(=O)=O)c2)nc2ccccc12	10.8
CN1CCN(c2nc(-c3cccnc3)nc3ccccc23)CC1	11.1
O=c1cnc2cnc(N3CCOCC3)nc2n1Cc1cccs1	-0.57
COc1ccccc1CNc1ncncc1-c1ccccc1C(F)(F)F	-21.7
COc1ncc2nc(-c3cccs3)c(=O)n(CCC#N)c2n1	8.94
COc1ccccc1-c1nccc(N2CCN(C)CC2)n1	-18.8
Cc1nc2cnc(N3CCOCC3)nc2n(CCc2ccccc2)c1=O	15.3
COc1ccccc1CNc1ncnc2ccc(-c3ccc(C(=O)N(C)C)cc3)cc12	14.5
c1ccc2c(NCCN3CCOCC3)nc(-c3ccoc3)nc2c1	-7.47
